# Reference: ChEMBL document CHEMBL3988442, “University of Dundee, Small-Polar-MMV Screening Library” (2021)
# For some of these results: Measured potencies and affinities stand elsewhere.
# Tests used:
# Parameters in all cases: scale not given: direction of the effect not stated beside the values
# [1] = target: Protein translocase subunit SecA (Escherichia coli (strain K12)) (UniProt P10408); test: Assay to Identify E. coli SecA ATPase Inhibitors; type: functional; details: 30 µM
# [2] = target: T1, Ubiquitin-activating enzyme e1, putative (Leishmania donovani (strain BPK282A1)) (UniProt E9BSI1); test: Leishmania donovani Ubiquitin Activating Enzyme (LdE1); type: functional; details: 30 µM
# T1 sequence (whole entry): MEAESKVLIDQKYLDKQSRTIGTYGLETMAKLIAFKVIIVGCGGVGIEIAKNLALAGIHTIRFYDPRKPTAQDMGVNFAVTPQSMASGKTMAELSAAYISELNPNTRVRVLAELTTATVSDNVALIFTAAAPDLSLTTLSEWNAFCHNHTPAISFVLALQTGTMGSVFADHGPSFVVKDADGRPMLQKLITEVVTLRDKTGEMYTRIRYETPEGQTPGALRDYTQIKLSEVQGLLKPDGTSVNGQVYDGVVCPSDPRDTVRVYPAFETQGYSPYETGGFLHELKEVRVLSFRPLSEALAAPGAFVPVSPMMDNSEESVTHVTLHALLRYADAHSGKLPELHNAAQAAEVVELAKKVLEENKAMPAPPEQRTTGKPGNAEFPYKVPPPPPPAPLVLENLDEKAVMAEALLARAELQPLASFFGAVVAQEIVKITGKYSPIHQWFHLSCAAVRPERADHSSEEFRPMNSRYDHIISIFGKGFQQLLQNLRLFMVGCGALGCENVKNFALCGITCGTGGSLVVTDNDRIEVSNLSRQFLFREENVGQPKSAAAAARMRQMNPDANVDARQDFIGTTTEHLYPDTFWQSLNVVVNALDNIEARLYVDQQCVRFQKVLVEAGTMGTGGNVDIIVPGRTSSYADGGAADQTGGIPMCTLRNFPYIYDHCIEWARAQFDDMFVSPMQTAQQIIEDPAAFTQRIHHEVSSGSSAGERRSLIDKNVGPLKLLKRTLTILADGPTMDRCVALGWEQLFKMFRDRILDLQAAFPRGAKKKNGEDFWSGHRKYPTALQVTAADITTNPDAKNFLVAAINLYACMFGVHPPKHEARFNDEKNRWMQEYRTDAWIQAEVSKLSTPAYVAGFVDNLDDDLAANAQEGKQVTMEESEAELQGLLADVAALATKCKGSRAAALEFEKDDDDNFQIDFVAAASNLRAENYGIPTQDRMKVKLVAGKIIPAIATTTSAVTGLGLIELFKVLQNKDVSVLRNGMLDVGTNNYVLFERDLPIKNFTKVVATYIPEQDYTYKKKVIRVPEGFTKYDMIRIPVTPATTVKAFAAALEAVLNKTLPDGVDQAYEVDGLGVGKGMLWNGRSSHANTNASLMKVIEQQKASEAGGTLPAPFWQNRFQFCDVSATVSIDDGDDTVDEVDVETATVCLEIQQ
# [3] = target: AMP-activated protein kinase, AMPK (Homo sapiens) (UniProt P54646+O43741+P54619+Q9UGJ0+Q9Y478+Q13131+Q9UGI9); test: AMP-dependent Kinase enzyme assay. An in vitro enzyme assay that detects ADP turnover that is directly proportional to AMPK activity. This uses naive AMPK that is activated during the assay with MK-8722; type: functional; details: 30 µM
# [4] = target: Sialic acid-binding Ig-like lectin 9 (Homo sapiens) (UniProt Q9Y336); test: Hs-Siglec9 ALPHAscreen SOP 20170721; details: 10 µM
# Chain of Sialic acid-binding Ig-like lectin 9 (Homo sapiens) (Q9Y336 whole entry): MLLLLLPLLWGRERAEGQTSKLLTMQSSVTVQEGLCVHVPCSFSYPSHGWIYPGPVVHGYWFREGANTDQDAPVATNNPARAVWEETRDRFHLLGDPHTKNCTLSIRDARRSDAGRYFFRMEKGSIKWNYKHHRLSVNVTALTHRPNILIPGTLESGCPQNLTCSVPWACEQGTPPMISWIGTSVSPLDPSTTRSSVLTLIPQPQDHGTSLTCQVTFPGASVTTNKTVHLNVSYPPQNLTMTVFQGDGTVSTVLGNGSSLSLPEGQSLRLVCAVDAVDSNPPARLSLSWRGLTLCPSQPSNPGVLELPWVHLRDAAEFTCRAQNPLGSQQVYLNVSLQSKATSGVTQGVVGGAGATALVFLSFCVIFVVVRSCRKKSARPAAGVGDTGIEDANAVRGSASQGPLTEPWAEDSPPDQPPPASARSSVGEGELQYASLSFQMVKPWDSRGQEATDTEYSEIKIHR
# Trypanosoma cruzi = test: Trypanosoma cruzi phosphomannomutase and mannose-1-phosphate guanylyltransferase assay; type: functional; details: 10 µM
# [5] = target: T2, Arginase-2, mitochondrial (Homo sapiens) (UniProt P78540); test: in vitro enzyme assay to detect the production of urea directly proportional to the activity of Arginase II; type: functional; details: 33.3 µM; note: in the data most compounds retested in dose-response had high values
# T2 sequence (whole entry): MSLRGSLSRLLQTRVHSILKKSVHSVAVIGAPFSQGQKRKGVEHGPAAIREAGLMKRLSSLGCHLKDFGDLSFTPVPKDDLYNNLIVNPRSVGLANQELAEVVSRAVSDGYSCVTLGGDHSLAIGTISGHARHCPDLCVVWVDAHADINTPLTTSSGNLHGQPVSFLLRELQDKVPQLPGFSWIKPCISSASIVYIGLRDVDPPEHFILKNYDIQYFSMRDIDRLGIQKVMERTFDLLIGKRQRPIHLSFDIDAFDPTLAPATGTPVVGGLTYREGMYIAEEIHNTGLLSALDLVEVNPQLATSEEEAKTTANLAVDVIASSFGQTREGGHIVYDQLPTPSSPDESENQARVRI
# [6] = target: T3, Proteasome subunit beta (Trypanosoma cruzi) (UniProt O96673); test: Trypanosoma cruzi proteasome chymotrypsin-like activity (TcProtChymo) assay.; note: in the data most compounds retested in dose-response had high values; type: functional; details: 9.37 µM
# T3 sequence (whole entry): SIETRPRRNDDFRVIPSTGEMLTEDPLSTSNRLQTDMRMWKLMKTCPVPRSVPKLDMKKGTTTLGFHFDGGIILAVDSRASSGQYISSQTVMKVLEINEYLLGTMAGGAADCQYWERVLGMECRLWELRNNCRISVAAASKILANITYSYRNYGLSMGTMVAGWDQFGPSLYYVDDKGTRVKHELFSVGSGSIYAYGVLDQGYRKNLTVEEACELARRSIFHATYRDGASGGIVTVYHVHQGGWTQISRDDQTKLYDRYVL
# Homo sapiens = species: Homo sapiens; test: To identify inhibition of the IFN signalling (Jak-Stat) pathway via expression of an eGFP reporter gene under the control of an IFN-stimulated response element (ISRE) containing MxA promoter.; type: functional; details: 30 µM
# [7] = target: T4, Tyrosyl-tRNA synthetase, putative (Trypanosoma cruzi (strain CL Brener)) (UniProt Q4DSP6); test: Trypanosoma cruzi tyrosyl tRNA synthetase (TcYRS) _High Tyrosine SOP; type: functional; details: 30 µM; note: in the data most compounds retested in dose-response had high values
# T4 sequence (whole entry): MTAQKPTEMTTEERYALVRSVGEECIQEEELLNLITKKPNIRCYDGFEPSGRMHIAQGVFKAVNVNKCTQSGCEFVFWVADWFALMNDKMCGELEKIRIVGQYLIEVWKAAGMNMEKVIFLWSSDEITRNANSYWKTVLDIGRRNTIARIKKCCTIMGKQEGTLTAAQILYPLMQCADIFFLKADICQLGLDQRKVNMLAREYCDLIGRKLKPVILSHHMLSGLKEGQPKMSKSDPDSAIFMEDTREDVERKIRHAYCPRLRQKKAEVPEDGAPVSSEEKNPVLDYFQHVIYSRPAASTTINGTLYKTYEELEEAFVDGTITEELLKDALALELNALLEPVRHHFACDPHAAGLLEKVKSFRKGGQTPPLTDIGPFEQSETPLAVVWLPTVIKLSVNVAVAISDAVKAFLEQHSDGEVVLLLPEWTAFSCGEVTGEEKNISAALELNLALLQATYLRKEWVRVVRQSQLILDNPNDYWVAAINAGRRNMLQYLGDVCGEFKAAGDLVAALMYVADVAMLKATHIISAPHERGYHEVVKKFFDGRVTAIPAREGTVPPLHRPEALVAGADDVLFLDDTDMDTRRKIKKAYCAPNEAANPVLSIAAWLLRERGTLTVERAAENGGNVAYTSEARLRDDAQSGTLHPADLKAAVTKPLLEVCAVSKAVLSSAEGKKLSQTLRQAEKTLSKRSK
# [8] = target: T4, Tyrosyl-tRNA synthetase, putative (Trypanosoma cruzi (strain CL Brener)); test: Trypanosoma cruzi tyrosyl tRNA synthetase (TcYRS) SOP; type: functional; details: 30 µM
# [9] = target: Chromo domain-containing protein 1 (Saccharomyces cerevisiae (strain ATCC 204508 / S288c) (Baker's yeast)) (UniProt P32657); test: ScCHD-1 Enzyme Inhibition Assay; type: functional; details: 30 µM; note: in the data most compounds retested in dose-response had high values
# Chain of Chromo domain-containing protein 1 (Saccharomyces cerevisiae (strain ATCC 204508 / S288c) (Baker's yeast)) (P32657 whole entry, the tested form may be a part): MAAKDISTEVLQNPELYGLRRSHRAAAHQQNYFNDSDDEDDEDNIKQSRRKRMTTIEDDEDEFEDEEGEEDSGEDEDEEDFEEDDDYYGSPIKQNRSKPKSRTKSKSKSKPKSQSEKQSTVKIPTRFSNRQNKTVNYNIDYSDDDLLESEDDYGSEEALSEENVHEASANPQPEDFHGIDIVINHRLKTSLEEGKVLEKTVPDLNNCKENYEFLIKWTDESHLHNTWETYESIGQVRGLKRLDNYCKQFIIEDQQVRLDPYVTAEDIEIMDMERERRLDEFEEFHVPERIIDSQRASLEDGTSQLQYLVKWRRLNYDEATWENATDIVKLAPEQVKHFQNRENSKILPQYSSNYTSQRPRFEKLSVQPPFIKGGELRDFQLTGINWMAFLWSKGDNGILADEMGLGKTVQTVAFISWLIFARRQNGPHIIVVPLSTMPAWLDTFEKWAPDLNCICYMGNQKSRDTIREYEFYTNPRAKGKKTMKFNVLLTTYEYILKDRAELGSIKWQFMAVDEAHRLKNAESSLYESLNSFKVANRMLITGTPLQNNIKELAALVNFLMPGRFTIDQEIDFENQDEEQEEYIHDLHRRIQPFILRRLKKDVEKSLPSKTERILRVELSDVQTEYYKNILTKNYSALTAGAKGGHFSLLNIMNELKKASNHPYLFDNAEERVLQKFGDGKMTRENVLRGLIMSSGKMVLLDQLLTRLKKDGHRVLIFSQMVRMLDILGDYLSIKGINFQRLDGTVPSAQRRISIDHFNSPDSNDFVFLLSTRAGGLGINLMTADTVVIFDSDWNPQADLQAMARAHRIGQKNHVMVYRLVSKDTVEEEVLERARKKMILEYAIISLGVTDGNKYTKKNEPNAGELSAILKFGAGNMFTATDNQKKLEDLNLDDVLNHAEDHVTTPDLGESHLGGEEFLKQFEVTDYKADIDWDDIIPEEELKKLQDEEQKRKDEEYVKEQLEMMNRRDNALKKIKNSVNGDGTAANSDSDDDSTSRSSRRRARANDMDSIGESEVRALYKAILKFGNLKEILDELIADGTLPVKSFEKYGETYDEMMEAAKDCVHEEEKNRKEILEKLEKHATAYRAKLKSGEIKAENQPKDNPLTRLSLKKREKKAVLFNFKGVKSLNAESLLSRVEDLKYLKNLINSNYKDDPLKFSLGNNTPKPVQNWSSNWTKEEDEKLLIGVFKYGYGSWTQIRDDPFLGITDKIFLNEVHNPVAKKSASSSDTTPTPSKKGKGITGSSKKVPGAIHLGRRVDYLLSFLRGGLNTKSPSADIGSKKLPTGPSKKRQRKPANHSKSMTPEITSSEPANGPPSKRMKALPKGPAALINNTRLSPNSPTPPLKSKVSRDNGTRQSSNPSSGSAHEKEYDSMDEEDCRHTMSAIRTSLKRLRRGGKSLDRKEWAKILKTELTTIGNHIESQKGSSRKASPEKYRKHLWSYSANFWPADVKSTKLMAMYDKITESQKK
# Chain of Protein translocase subunit SecA (Escherichia coli (strain K12)) (P10408 whole entry): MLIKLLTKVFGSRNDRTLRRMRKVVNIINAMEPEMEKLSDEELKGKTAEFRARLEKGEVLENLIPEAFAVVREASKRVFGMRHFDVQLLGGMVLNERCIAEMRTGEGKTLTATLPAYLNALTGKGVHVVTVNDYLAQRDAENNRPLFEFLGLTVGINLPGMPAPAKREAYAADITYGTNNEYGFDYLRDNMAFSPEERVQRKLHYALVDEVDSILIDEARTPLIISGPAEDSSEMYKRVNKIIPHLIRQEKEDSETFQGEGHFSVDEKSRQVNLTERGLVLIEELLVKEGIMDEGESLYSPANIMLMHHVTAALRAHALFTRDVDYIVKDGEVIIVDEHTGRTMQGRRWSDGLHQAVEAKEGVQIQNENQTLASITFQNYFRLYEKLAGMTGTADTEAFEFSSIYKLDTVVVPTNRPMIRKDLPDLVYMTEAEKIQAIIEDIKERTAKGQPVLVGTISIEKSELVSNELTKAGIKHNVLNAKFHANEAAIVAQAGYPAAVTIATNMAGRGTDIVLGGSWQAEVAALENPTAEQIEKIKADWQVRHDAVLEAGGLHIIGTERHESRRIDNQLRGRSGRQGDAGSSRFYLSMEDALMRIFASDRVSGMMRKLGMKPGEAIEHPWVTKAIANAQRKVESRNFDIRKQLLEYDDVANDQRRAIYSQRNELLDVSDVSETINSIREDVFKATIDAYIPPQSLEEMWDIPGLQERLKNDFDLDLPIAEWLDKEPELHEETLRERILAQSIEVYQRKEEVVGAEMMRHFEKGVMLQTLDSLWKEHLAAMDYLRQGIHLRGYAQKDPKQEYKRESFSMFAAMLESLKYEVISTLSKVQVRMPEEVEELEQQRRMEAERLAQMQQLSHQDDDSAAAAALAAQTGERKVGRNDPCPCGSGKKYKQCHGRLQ
smiles,measurement,setting,value
CN(Cc1ccco1)Cc1ccccc1CNC(=O)c1cc[nH]n1,Percent Effect,[1],-2.78%
same,Percent Effect,[2],0%
same,Percent Effect,[3],-0.254%
same,Percent Effect,[4],5.67%
same,Percent Effect,Trypanosoma cruzi,-6.56%
same,Percent Effect,[5],0.952%
same,Percent Effect,[6],15.2%
same,Percent Effect,Homo sapiens,18.9%
same,Percent Effect,[7],1.59%
same,Percent Effect,[8],4.88%
same,Percent Effect,[9],-4.37%
CC(C)c1nc2n(n1)CC(NCc1nnc(C(C)C)o1)CC2 (stereo unspecified),Percent Effect,[1],-2.44%
same,Percent Effect,[2],13.5%
same,Percent Effect,[3],139%
same,Percent Effect,[4],8.12%
same,Percent Effect,Trypanosoma cruzi,7.08%
same,Percent Effect,[5],-4.81%
same,Percent Effect,[6],5.41%
same,Percent Effect,Homo sapiens,10.9%
same,Percent Effect,[7],6.4%
same,Percent Effect,[8],18.5%
same,Percent Effect,[9],-8.46%
CN(CC(N)=O)S(=O)(=O)c1ccc(F)cc1Cl,Percent Effect,[1],-4.21%
same,Percent Effect,[2],-5.48%
same,Percent Effect,[3],0.145%
same,Percent Effect,[4],5.52%
same,Percent Effect,Trypanosoma cruzi,-0.794%
same,Percent Effect,[5],0.399%
same,Percent Effect,[6],6.59%
same,Percent Effect,Homo sapiens,16.6%
same,Percent Effect,[7],13.5%
same,Percent Effect,[8],21%
same,Percent Effect,[9],-3.16%
O=C(CC1CCCC1)NCCn1ccc(-c2ccncc2)n1,Percent Effect,[1],-3.35%
same,Percent Effect,[2],0%
same,Percent Effect,[3],5.83%
same,Percent Effect,[4],6.39%
same,Percent Effect,Trypanosoma cruzi,-3.65%
same,Percent Effect,[5],3.23%
same,Percent Effect,[6],1.92%
same,Percent Effect,Homo sapiens,13.7%
same,Percent Effect,[7],-5.29%
same,Percent Effect,[8],3.85%
same,Percent Effect,[9],1.38%
c1cc(CN2CCN(Cc3cscn3)CC2)cs1,Percent Effect,[1],-1.31%
same,Percent Effect,[2],10.4%
same,Percent Effect,[3],3.68%
same,Percent Effect,[4],-2.63%
same,Percent Effect,Trypanosoma cruzi,-2.25%
same,Percent Effect,[5],4%
same,Percent Effect,[6],2.67%
same,Percent Effect,Homo sapiens,29.1%
same,Percent Effect,[7],2.86%
same,Percent Effect,[8],2.35%
same,Percent Effect,[9],-6.18%
O=C(N1CCOCC1)[C@@]12CCO[C@@H]1CCN(CCN1CCCCC1)C2,Percent Effect,[1],-0.594%
same,Percent Effect,[2],14.7%
same,Percent Effect,[3],-0.279%
same,Percent Effect,[4],-2.46%
same,Percent Effect,Trypanosoma cruzi,1.18%
same,Percent Effect,[5],-4.05%
same,Percent Effect,[6],20.9%
same,Percent Effect,Homo sapiens,-2.62%
same,Percent Effect,[7],-6.35%
same,Percent Effect,[8],15.4%
same,Percent Effect,[9],-11.6%
Cc1cccc(C2(C(=O)NCCCn3cccn3)CC2)c1,Percent Effect,[1],-2.92%
same,Percent Effect,[2],19.2%
same,Percent Effect,[3],-1.18%
same,Percent Effect,[4],14.6%
same,Percent Effect,Trypanosoma cruzi,2.94%
same,Percent Effect,[5],17.3%
same,Percent Effect,[6],10.5%
same,Percent Effect,Homo sapiens,8.26%
same,Percent Effect,[7],3.23%
same,Percent Effect,[8],15%
same,Percent Effect,[9],-6.34%
CCc1nc2n(n1)CC(NCc1noc(-c3ccccc3)n1)CC2 (stereo unspecified),Percent Effect,[1],-5.91%
same,Percent Effect,[2],5.26%
same,Percent Effect,[3],-5.76%
same,Percent Effect,[4],10.4%
same,Percent Effect,Trypanosoma cruzi,9.06%
same,Percent Effect,[5],2.52%
same,Percent Effect,[6],-2.28%
same,Percent Effect,Homo sapiens,-13.2%
same,Percent Effect,[7],3.45%
same,Percent Effect,[8],16.1%
same,Percent Effect,[9],-6.43%
Cc1noc2ncc(C(=O)NCC3CCN(C(C)C)C3)cc12 (stereo unspecified),Percent Effect,[1],-2.65%
same,Percent Effect,[2],2.63%
same,Percent Effect,[3],2.21%
same,Percent Effect,[4],2.67%
same,Percent Effect,Trypanosoma cruzi,-6.58%
same,Percent Effect,[5],4.21%
same,Percent Effect,[6],4.34%
same,Percent Effect,Homo sapiens,4.5%
same,Percent Effect,[7],-0.49%
same,Percent Effect,[8],4.88%
same,Percent Effect,[9],3.24%
O=C1C[C@H]2[C@@H](CCN2C(=O)c2ccccc2)N1CCN1CCOCC1,Percent Effect,[1],-2.13%
same,Percent Effect,[2],-2.74%
same,Percent Effect,[3],0.783%
same,Percent Effect,[4],2.27%
same,Percent Effect,Trypanosoma cruzi,0.794%
same,Percent Effect,[5],-2%
same,Percent Effect,[6],2.48%
same,Percent Effect,Homo sapiens,0.931%
same,Percent Effect,[7],2.08%
same,Percent Effect,[8],-1.24%
same,Percent Effect,[9],-3.6%
O=C(C1CC=CC1)N1CCc2c(COCc3ccncc3)cncc2C1,Percent Effect,[1],0.346%
same,Percent Effect,[2],5.48%
same,Percent Effect,[3],3.39%
same,Percent Effect,[4],12.2%
same,Percent Effect,Trypanosoma cruzi,0.198%
same,Percent Effect,[5],-1.2%
same,Percent Effect,[6],29.9%
same,Percent Effect,Homo sapiens,-4.59%
same,Percent Effect,[7],11.5%
same,Percent Effect,[8],11.1%
same,Percent Effect,[9],-4.36%
